Measurements as given in PubChem BioAssay.
Active and inactive are the calls of the source.

Key:
Albumin (Bos taurus) = Albumin (Bos taurus) (UniProt P02769); experiment: compounds binding labelled BSA control protein – biochemical, small-molecule microarray, Alexa647 label, 635/667 nm fluorescence, artefact control for SMM control protein annotation, profiling panel (AID 1118); details: BSA-A647 binding, fluorescence 635 nm, higher = more signal;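 also: score merges 667 nm emission intensity and signal-to-noise per printed compound spot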
Albumin (Bos taurus), sequence (P02769 whole entry, looked up): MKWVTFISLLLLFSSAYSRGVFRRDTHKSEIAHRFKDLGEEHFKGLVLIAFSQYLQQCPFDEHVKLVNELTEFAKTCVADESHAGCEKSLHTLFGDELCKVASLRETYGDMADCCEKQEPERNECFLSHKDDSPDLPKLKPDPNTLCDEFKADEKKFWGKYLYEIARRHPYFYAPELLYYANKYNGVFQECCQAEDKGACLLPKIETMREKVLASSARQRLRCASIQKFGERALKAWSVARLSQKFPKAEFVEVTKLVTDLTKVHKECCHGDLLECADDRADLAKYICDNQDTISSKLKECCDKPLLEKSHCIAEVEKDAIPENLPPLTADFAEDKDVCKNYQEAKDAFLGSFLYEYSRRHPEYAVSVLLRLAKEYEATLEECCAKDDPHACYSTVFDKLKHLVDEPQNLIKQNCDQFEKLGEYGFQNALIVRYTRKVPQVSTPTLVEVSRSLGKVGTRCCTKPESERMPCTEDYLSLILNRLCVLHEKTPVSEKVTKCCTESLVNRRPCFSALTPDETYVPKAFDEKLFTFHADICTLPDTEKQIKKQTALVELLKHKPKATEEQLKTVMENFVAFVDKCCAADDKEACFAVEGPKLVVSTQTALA

[1] = probe aXIP binding to arrayed compounds – biochemical, NeuroSMM set, 635/667 nm fluorescence, primary screen (AID 1119); details: small-molecule microarray, higher = more signal, called active from +8 up or from −8 down;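 also: probe is the protein aXip251-270 applied at 1 µg/mL to compound-printed slides; binding of probe to printed compounds measured as 667 nm fluorescence plus signal to noise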
[2] = probe aNOTCH3 binding on compound microarray – biochemical, small-molecule microarray, 635/667 nm fluorescence, primary screen (AID 1120); details: higher = more signal;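 also: probe is a biotin-tagged antibody raised against NOTCH3 rather than NOTCH3 protein; score merges spot fluorescence near 667 nm with spot signal to noise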
[3] = probe aNOTCH2 binding on compound microarray – biochemical, small-molecule microarray, 635/667 nm fluorescence, primary screen (AID 1121); details: higher = more signal;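 also: score merges feature fluorescence read at 667 nm with its signal to noise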
[4] = biological target: Carbonic anhydrase 2 (Homo sapiens) (UniProt P00918); experiment: compounds binding carbonic anhydrase 2 – biochemical, small-molecule microarray, Alexa647-labelled CAII, profiling panel (AID 1122); details: CAII-A647 binding fluorescence, higher = more signal
[5] = COS7 lysate on small-molecule microarray, probe aHis, 635 nm (AID 1123); details: COS7 cell lysate, fluorescence, higher = more signal;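 also: z-score combines 667nm fluorescence intensity with signal-to-noise per printed compound spot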
[6] = probe aLAP1 signal on lysate-treated microarray – cell lysate, small-molecule microarray, COS7 lysate, primary screen (AID 1124); details: probe aLAP1, fluorescence, higher = more signal;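 also: lysate comes from COS7 cells expressing LAP1 and is applied at 0.3 µg/mL; score merges spot fluorescence near 667 nm with signal-to-noise over triplicate slides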
Sam68 (KHDRBS1) = experiment: compounds binding KHDRBS1 protein – biochemical, small-molecule microarray, 635 nm fluorescence, primary screen (AID 1125); details: higher = more signal;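 also: score merges 667 nm channel intensity with signal to noise over triplicate slides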
[7] = system: Chordin-like protein 2 (CHRDL2); experiment: compounds binding chordin-like 2 – biochemical, small-molecule microarray, 635 nm fluorescence, primary screen (AID 1126); details: fluorescence 635 nm, higher = more signal;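 also: printed compound slides probed with Chrdl2 protein at 4 µg/mL for 1 h at 4 C; score merges 667 nm emission intensity with signal to noise over three replicate slides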
[8] = biological target: Concanavalin-A (Canavalia ensiformis) (UniProt P02866); experiment: compounds binding concanavalin A lectin – biochemical, small-molecule microarray, Alexa647 label, 635 nm, artefact control for SMM control protein annotation, primary screen (AID 1127); details: ConA-A647 binding fluorescence, higher = more signal;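 also: z combines 667 nm emission intensity with signal-to-noise across three replicate slides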
Concanavalin-A (Canavalia ensiformis), sequence (P02866 whole entry, looked up): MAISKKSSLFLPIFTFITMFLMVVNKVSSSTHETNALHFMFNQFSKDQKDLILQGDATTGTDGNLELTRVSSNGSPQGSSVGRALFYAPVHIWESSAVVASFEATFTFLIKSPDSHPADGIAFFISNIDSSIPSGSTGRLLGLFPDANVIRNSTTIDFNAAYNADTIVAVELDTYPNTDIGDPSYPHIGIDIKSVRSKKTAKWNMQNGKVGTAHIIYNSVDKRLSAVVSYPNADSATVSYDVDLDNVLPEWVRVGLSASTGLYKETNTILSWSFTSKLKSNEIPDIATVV

Row | SMILES | composite z-score (Albumin (Bos taurus)) | composite Z-score [1] | composite z-score [2] | composite z-score [3] | composite z-score [4] | composite z-score [5] | composite z-score [6] | composite z-score (Sam68 (KHDRBS1)) | composite z-score [7] | composite z-score [8]
1 | C=CCC(OC(C)=O)[C@@H]1[C@@H](N(Cc2cccc3ccccc23)C(=O)Cc2ccc(F)cc2)c2cc(OCCCO)ccc2N1C(=O)c1ccc2ccccc2c1 (stereo not given in full) | -0.0241 | -0.748 (inactive) | -0.0111 | -0.104 | -0.0968 | 0.0036 | -0.353 | -0.0562 | 0.235 | -0.15
2 | [N-]=[N+]=Nc1ccccc1C[C@@]1(C(=O)N2CCOCC2)N=C(c2ccc(OCCCO)cc2)O[C@@H]1c1ccccc1 | 0.847 | 0.527 (inactive) | 0.457 | -0.224 | 0.544 | 2.59 | -0.235 | 1.32 | -0.209 | 1.11
3 | CCCC=C(CCC)[C@@H](NS(=O)(=O)CC12CCC(CC1=O)C2(C)C)c1ccc(C(=O)OC)cc1 (stereo not given in full) | 0.0225 | 0.234 (inactive) | 0.344 | 0.0727 | -0.0343 | 2.12 | 0.154 | 0.96 | -0.14 | 0.438
4 | O[C@@H](Cc1ccccc1)[C@@H](/C=C/C1CC1)N(CC#Cc1ccccc1)Cc1ccccc1Br | -0.144 | 0.586 (inactive) | -0.218 | -0.171 | -0.0441 | 0.41 | 0.146 | -1.33 | -1.36 | -0.564
5 | Cc1ccc(F)cc1S(=O)(=O)N[C@@H]1CCN(Cc2ccc(Br)cc2)C1 | 0.694 | -0.388 (inactive) | 0.122 | -0.0424 | 0.276 | -0.593 | -0.386 | -0.811 | 0.743 | -0.862
6 | COc1ccc(CCNC(=O)[C@@]2(Sc3ccc(C)cc3)CC(=O)N(Cc3ccccc3C(F)(F)F)[C@@H]2c2ccc(CO)cc2I)cc1 | 0.589 | -0.0511 (inactive) | -0.357 | 0.102 | 0.759 | 2.09 | -0.0867 | -0.3 | -0.865 | -0.71
7 | Cc1ccc(C(C)CC(O)C2C=CC3C(=O)N(c4ccccc4)C(=O)C3N2Nc2ccccc2)o1 (stereo not given) | 0.804 | -0.474 (inactive) | 0.257 | -0.0303 | 0.382 | 1.55 | 0.412 | 1.29 | -0.19 | 1.09
8 | CCCCCCCCCCC(O)C1C=CC2C(=O)N(c3ccccc3)C(=O)C2N1Nc1ccc(C#N)cc1 (stereo not given) | 0.957 | 0.338 (inactive) | 0.286 | 0.0169 | 0.562 | 1.53 | 0.906 | 1.34 | -0.842 | 1.12
9 | O=C1[C@H]2C=C(I)[C@H](C[C@@H]2OCCOCCO)[C@@]12CO2 | -0.35 | -0.175 (inactive) | -0.0299 | -0.173 | -0.0167 | -0.477 | 0.072 | 0.807 | 0.466 | 0.2
10 | COc1ccc([Si](C)(C)[C@@H]2[C@@H](CCO)O[C@]3(C(=O)N(Cc4ccccc4)c4ccc(N5CCOC5=O)cc43)[C@H]2C)cc1 | 0.279 | 0.774 (inactive) | -0.0647 | -0.102 | 0.324 | 0.747 | 0.294 | 1.32 | 0.127 | 0.816
11 | CS(=O)(=O)CCOC(=O)C1=CC(c2ccc(CO)cc2)=CC(C2CC2)N(Cc2sc3ccccc3c2Cl)C=C1C(=O)OCCS(C)(=O)=O (stereo not given) | 0.52 | 0.42 (inactive) | 0.029 | -0.0839 | 0.815 | 0.737 | 0.55 | 1.03 | 0.802 | 1.11
12 | O=C1OCCC=C[C@H]2OC34C=CCN(c5ccc6ccccc6c5)C(=O)[C@H]3N(CCCO)C(=O)[C@@H]4C12 (stereo not given in full) | -1.39 | 0.168 (inactive) | -0.278 | -0.205 | -0.303 | -0.626 | -0.678 | -1.82 | -2.29 | -0.533
13 | CN(C)C(=O)[C@]1(CCC(=O)OC(C)(C)C)N=C(c2ccc(OCCCO)cc2)O[C@@H]1c1ccccc1CN=[N+]=[N-] | 1.01 | -0.579 (inactive) | 0.0749 | -0.0037 | 0.673 | 3.17 | 1.15 | 1.34 | -1.24 | 1.12
14 | CN(C)C(=O)[C@@]1(Cc2ccccc2CN=[N+]=[N-])N=C(c2ccc(OCCCO)cc2)O[C@H]1c1ccccc1N=[N+]=[N-] | 0.973 | 0.91 (inactive) | 0.612 | -0.115 | 0.731 | 2.95 | 0.772 | 1.21 | -0.612 | 1.1
15 | Cc1ccccc1C(O)C1C=CC2C(=O)NC(=O)C2N1Nc1ccccn1 (stereo not given) | 0.65 | 0.497 (inactive) | -0.15 | -0.14 | 0.355 | 0.78 | 0.483 | -0.805 | 0.102 | -0.227
16 | C=C(COC)/C(=C/C[C@H](OC(=O)c1ccncc1)c1ccc(CO)o1)c1cnc2ccccc2c1 | -0.0377 | 0.99 (inactive) | 0.0282 | -0.123 | 0.915 | 1.04 | 1.12 | 1.27 | 0.766 | 1.08
17 | COC(=O)[C@@]1(Cc2ccccc2)[C@H]2c3cc(C(=O)N(C)C)n(Cc4ccc(C)o4)c3C[C@H]2CN1C(=O)c1ccccc1 | 0.874 | 0.173 (inactive) | 1.25 | 0.618 | 0.753 | 1.93 | 0.673 | 1.12 | -1.06 | 0.354
18 | CN(C)c1ccc(C(O)C2C=CC3C(=O)NC(=O)C3N2Nc2ccccn2)cc1 (stereo not given) | 0.396 | 0.378 (inactive) | -0.0419 | 0.046 | 0.788 | 0.718 | 0.282 | 0.711 | 0.987 | 0.372
19 | C=CCC(OC(C)=O)[C@@H]1[C@@H](N(Cc2ccc(-c3cccc(C(F)(F)F)c3)o2)C(=O)c2ccc(-c3ccccc3)cc2)c2cc(OCCCO)ccc2N1C(=O)Cc1ccc2ccccc2c1 (stereo not given in full) | -0.124 | -0.274 (inactive) | -0.149 | -0.11 | -0.177 | 0.453 | -0.039 | -0.421 | -0.353 | -0.0333
20 | CCOC(=O)C[C@H]1[C@H](OC(=O)Cc2ccc3c(c2)OCO3)[C@@H](NC(=O)c2ccc3ccccc3n2)c2cc(OCCCO)ccc2N1C(=O)c1ccc2ccccc2n1 | 0.208 | -0.0069 (inactive) | -0.0646 | -0.135 | 0.371 | 0.986 | 0.171 | 0.796 | 0.0741 | 1.07
21 | Cc1ccc(N2C(=O)c3ccccc3[C@@H](C(=O)NCCCN(C)C)[C@@H]2c2ccc(CO)cc2)nc1 | -0.0424 | 0.403 (inactive) | -0.416 | -0.244 | -0.0786 | -0.515 | -0.225 | -0.292 | -0.283 | 0.375
22 | CC(C)N1C(=O)C[C@@](C(=O)O)(c2ccc([N+](=O)[O-])cc2)[C@H]1c1ccc(CO)cc1 | -0.795 | 0.589 (inactive) | -0.0947 | -0.0586 | 0.754 | 1.52 | 0.0273 | 0.69 | -1.25 | 0.279
23 | CCCC=C(CCC)[C@@H](NC(=O)C(C)(C)C)c1ccc(C(=O)OC)cc1 | 0.991 | 0.29 (inactive) | 0.25 | 0.0199 | 0.441 | 2.76 | 0.103 | 0.622 | -0.91 | 0.869
24 | CC(C)C(CO)N1C(=O)[C@@H]2C3C(=O)OCCC/C=C\[C@H]3OC23C=CCN(Cn2nnc4ccccc42)C(=O)[C@@H]13 (stereo not given in full) | -0.37 | -0.0983 (inactive) | -0.256 | -0.181 | 0.885 | 0.295 | 0.685 | 0.713 | -0.81 | -0.662
25 | COc1cc2c(cc1O)C=[N+](Cc1sc3ccccc3c1Cl)CC2 | 0.606 | 0.0375 (inactive) | -0.0546 | -0.0658 | 0.742 | 0.491 | 0.361 | -0.291 | 0.496 | 0.968
26 | CCOC(=O)C[C@H]1[C@H](OC(=O)c2ccc(C(=O)c3ccccc3)cc2)[C@@H](NC(=O)CC(C)C)c2cc(OCCCO)ccc2N1C(=O)c1ccccc1 | 0.415 | -0.24 (inactive) | 0.104 | -0.0357 | 0.351 | 1.01 | -0.0609 | 1.3 | 0.262 | 1.05
